Source: PubChem (National Center for Advancing Translational Sciences (NCATS))
In the library only some 19% were active in any assay of this set; here they are far more common.
HT1080NT lethal = kills 2HG-producing HT-1080-NT fibrosarcoma cells | HT-1080-NT fibrosarcoma viability, CellTiter-Glo ATP luminescence, 48 h | actives 1.6% (n = 360,000) | Potency, µM (top dose mostly 46.1 µM), for inactives: top-dose activity, negative = less viability, hits mostly cytotoxic;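 also: NT is the 2HG producing partner of a matched IDH1 knockdown line; 0% = DMSO-treated cells and -100% = media-only wells without cells; nearly all actives have a fitted effect of over 55% in size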
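Compounds were tested in concentration-response format on HT-1080-NT cells for 48 hours at 37 degrees C. Cell viability came from CellTiter-Glo luminescence; curves were classified by r2, response magnitude and activity.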
DT40 TDP1 no CPT = qHTS for Inhibitors of human tyrosyl-DNA phosphodiesterase 1 (TDP1): qHTS in cells in absence of CPT; DT40 Tdp1-/- hTDP1 cells, no CPT, ATP luminescence, 48 h; Potency, µM (highest dose often 46.2 µM), for inactives: at the highest dose activity change, negative = growth inhibition, usual class: inhibitors; actives 15% (n = 420,000); AID 686978, 2013; also: nearly all actives have a fitted effect of over 55% in size
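Chicken DT40 Tdp1-/- cells stably complemented with human TDP1 were seeded at 400 cells/well with DMSO in place of 20 nM camptothecin. After compound pinning, cells grew at least 48 hr at 37 °C; viability read by CellTiter-Glo luminescence.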
DT40 TDP1 CPT = DT40-hTDP1 cell growth loss with CPT | AID 686979 | Potency, µM (titrated, usually from 46.2 µM), for inactives: at the highest dose activity change, negative = growth inhibition, hits mostly inhibitors | actives 12% (n = 420,000) | chicken DT40 Tdp1-/-;hTDP1 cells + 20 nM CPT, ATP luminescence, 48 h; also: nearly all actives have a fitted effect of over 55% in size
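Cell growth measured by CellTiter-Glo luminescence after a minimum 48 h, 37 C compound exposure with 20 nM CPT in Tdp1-knockout DT40 cells stably expressing hTDP1, seeded 400/well; qHTS titration format.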
KB-3-1 tox = KB-3-1 parental cell cytotoxicity; Potency, µM (titrated, usually from 46.1 µM), usual class: cytotoxic; actives 1.4% (n = 400,000); KB-3-1 viability, CellTiter-Glo ATP luminescence, 72 h; also: nearly all actives have a fitted effect of over 60% in size
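Screening of KB-3-1 cells (DMEM, 10% FBS, phenol-red free) ran from lowest to highest compound concentration; after 72 h at 37 °C viability was read luminescently and curves fitted.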
HT1080 IDH1KD tx = toxicity to HT-1080 IDH1 knockdown cells (counter line). HT-1080 IDH1 knockdown viability, ATP luminescence, 48 h. Potency, µM (series often up to 46.1 µM), for the others: at the highest dose activity, negative = toxicity, hits mostly cytotoxic. actives 2% (n = 360,000). AID 686971;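 also: 0% = DMSO wells and -100% = cell-free medium wells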
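Assay cells: HT-1080 with IDH1 knockdown, 750 per well, RPMI/5% FBS. Exposure: 48 h at 37 °C following 2 h pre-incubation. Read: CellTiter-Glo luminescence; fitted concentration-response, curve class assigned.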
KB-V1 cytotox = KB-V1 MDR subline cytotoxicity. KB-V1 MDR cells viability, CellTiter-Glo, 72 h. Potency, µM (series often up to 46.1 µM), most hits filed as cytotoxic. actives 3.4% (n = 400,000). AID 1347076; also: nearly all actives have a fitted effect of over 60% in size
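Luminescent ATP read-out (CellTiter-Glo, 10 min) measures survival of drug-selected KB-V1 MDR cells after 72 h, 37 degrees C compound exposure. Medium: phenol-red-free DMEM, 10% FBS. Values from fitted concentration-response curves.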
* marks the source's active call; other numbers are inactive results; i = inactive; ? = inconclusive; / = no result shown; [ ] = remark or other dose. Calls follow the shape of the dose curve; as a rule, active = well fitted curve in the direction sought with a large enough effect; inconclusive = small, poorly fitted or top-dose-only effect, or another doubt; inactive = no such curve, though single readings can be large; an effect the other way counts as inactive or inconclusive. Unless noted, % is scaled to controls: 0 for no effect and ±100 for the full control effect; potency is read from the fitted curve at half-maximal effect.

SMILES	HT1080NT lethal	DT40 TDP1 no CPT	DT40 TDP1 CPT	KB-3-1 tox	HT1080 IDH1KD tx	KB-V1 cytotox
CC1=C(C(=O)N2CCOCC2)CC(CC(=O)NC2CCCC2)C(=O)N1CCCN1CCCC1=O (stereo not drawn)	-2%	-9%	-5%	i	-6%	i
CC1=Nc2cc(C(=O)NC3CCCC3)ccc2Sc2ccc(Cl)cc21	/	0.58µM*	0.82µM*	3.3µM*	/	3.7µM*
Cc1nn(Cc2ccccc2)c(C)c1NC(=O)CCCn1nc([N+](=O)[O-])c(Cl)c1C	3%	-25%	-25%	i	-3%	?
Clc1cccc(N2CCN(c3nc4ccccc4n4cnnc34)CC2)c1	/	?	?	i	/	i
CCC1CN(CCNC(=O)c2ccc(C#CC(C)(C)O)cc2)Cc2cc(OC)ccc2O1 (stereo not drawn)	/	?	4%[9.04 µM]	/	/	/
Cc1nc2ccn(Cc3cccnc3)c(=O)c2cc1C(=O)N1CCN(c2ccccc2)CC1	/	-1%	-1%	i	/	i
CC1(C(=O)Nc2ccc3[nH]ncc3c2)CCN1C(=O)CC(c1ccccc1)c1ccccc1 (stereo not drawn)	-1%	?	?	i	-1%	i
Cc1cc(C)cc(OCc2ccc(C(=O)Nc3ccccc3F)o2)c1	/	?	-23%	i	/	?
CC(C)Oc1ccc(CNC(=O)c2cccc(NC(=O)N3CCSc4ncccc43)c2)cc1	/	21µM*	?	i	/	i
C=CCN(C(=O)Nc1ccc(OC)cc1)c1nnc(-c2ccncc2)s1	2%	?	-12%	i	-4%	i
N#Cc1cccc(NC(=O)c2cc(C3CCCCN3C(=O)C3CC3)on2)c1 (stereo not drawn)	2%	?	26µM*	i	-3%	i
Cc1cccc(-n2ncc3c(NC4CCCC4)ncnc32)c1	/	-52%	21µM*	i	/	i
O=C(CCCSc1nnc(Nc2ccccc2F)s1)N1CCOCC1	-6%	?	-5%	i	-3%	i
CC(=O)c1cccc(NC(=O)c2ccc(N(Cc3ccc(C)cc3)S(C)(=O)=O)cc2)c1	?	?	16µM*	i	?	?
O=c1[nH]cnc2c1ncn2[C@H]1C[C@H](O)[C@@H](CO)O1	/	?	13µM*	i	/	?
Cc1ccc(Sc2ccc(CO)cc2[N+](=O)[O-])cc1	-24%	?	13%	?	?	i
COc1cccc(NC(=O)/C(C#N)=C\c2cn(Cc3ccc(C)cc3)c3ccccc23)c1	/	5.8µM*	10µM*	?	/	?
CCCCCCCCN1C(=O)[C@H](CC(=O)NCc2ccc(OC)c(OC)c2)C[C@@]2(C(=O)OC)CCCCC=C12	?	21µM*	?	i	?	?
C=CCn1c(=O)c2ccc(C(=O)NCc3ccccc3)cc2n(Cc2ccccc2Cl)c1=O	-3%	7.3µM*	8.2µM*	i	6%	i
C(=N\n1cnnc1)/c1cn(Cc2ccccc2)c2ccccc12	-30%	-22%	-12%	i	?	15µM*
COc1ccc(CCC(=O)Nc2cc(Cl)ccc2OC)cc1	-24%	?	?	i	-11%	21µM*
COc1cc(CNC(C)(C)CO)cc(Br)c1OCc1ccc(Cl)cc1	?	?	?	?	?	23µM*
COc1ccc(CN(Cc2cc3cccc(C)c3n3nnnc23)C(=O)N2CCOCC2)cc1	0%	?	16µM*	i	0%	i
Cc1ccc2c(c1)-c1onc(C(=O)N(C)c3cccc(C(F)(F)F)c3)c1CO2	/	/	/	?	/	i
CC(C)NC(=O)CS(=O)(=O)c1ccccc1	0%	-12%	-2%	i	15%	i
SMILES	HT1080NT lethal	DT40 TDP1 no CPT	DT40 TDP1 CPT	KB-3-1 tox	HT1080 IDH1KD tx	KB-V1 cytotox
CCOc1cc(N2CCOCC2)c(OCC)cc1NCC(=O)N1CCN(Cc2ccccc2)CC1	-5%	?	?	i	-7%	i
CCOc1ccc(/C=N/NC(=O)Cc2cccs2)cc1	-2%	-15%	4%	i	-5%	i
CC(C)C[C@H](NC(=O)c1nc[nH]c1C(=O)N[C@@H](CCCCNC(=O)OC(C)(C)C)C(=O)OC(C)(C)C)C(=O)OCc1ccccc1	?	?	?	?	0%	i
COc1ccc(NC(=O)Cn2nc3c(cc2=O)CCCC3)cc1Cl	/	-18%	-15%	/	/	/
Cc1cnc(SCC2CCCO2)nc1C1CCCN(C(=O)C2=NNC(=O)CC2)C1 (stereo not drawn)	/	-4%	-2%	/	/	/
CCN(Cc1cc(=O)n2cc(Cl)c(C)c(Cl)c2n1)Cc1nc2ccccc2c(=O)[nH]1	-8%	18µM*	-7%	i	-16%	i
Cc1ccc(/C=C\c2nccc3c2[nH]c2ccccc23)cc1	-28%	?	?	i	?	i
Clc1ccccc1-c1nc2nc3ccccc3nc2n1-c1ccc2c(c1)OCO2	4%	23µM*	?	i	0%	9.2µM*
O=C(CSc1nnc(-c2ccc(Cl)cc2)n1Cc1ccco1)NCc1ccc2c(c1)OCO2	-13%	26µM*	?	?	-2%	i
CCCSCCCNC(=O)c1ccc(C)c(NC(=O)c2nsc3ccccc23)c1	/	?	?	i	/	i
OC(COc1ccc(F)cc1Cl)CN1CCC(Cc2ccccc2)CC1 (stereo not drawn)	-17%	21µM*	?	i	-15%	i
COC(=O)c1ccccc1NC(=O)c1cn2c3c(ccc(Cl)c3c1=O)OC(C)C2 (stereo not drawn)	/	1%	6%	i	/	i
CCC1(C)Cc2c(sc3nc(SC)n(-c4ccc(C)cc4)c(=O)c23)CO1 (stereo not drawn)	/	15µM*	?	i	/	i
COc1ccc(-c2cc(-c3ccccc3)nc(SCC(=O)Nc3nccs3)c2C#N)cc1	11%	8.2µM*	?	i	6%	?
